PubChem BioAssay AID1159580 (chemical genetic matrix, 2015)
Several values for one entry are separate records, joined by “and”; a condition that tells them apart may be missing. Identical values can stand only once. Among all 5,500 compounds or so, about 2,000 (36%) were called active. About 18% were inconclusive and are not listed. No stated cut-off is given here; in the data, active means normalized growth mostly below about 0.91 (no sharp cut-off); inconclusive means no clear call, values can overlap the other calls; inactive means mostly above about 0.92. This is one part of the list.

Test: chemical genetic growth profiling, strain panel (AID 1159580);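 further: tested at 20 µM; growth read once vehicle control cultures reached saturation at 30 °C; 1 = growth at the plate median or of vehicle wells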
Details: S. cerevisiae deletion strains, growth OD

Measured: normalized growth

Cc1cc2cc3c(C)cc(=O)oc3c(C)c2o1
inactive: locus YAL013W, strain DEP1, stronger effect = lower value 0.965 | locus YAL021C, strain ccr4, stronger effect = lower value 0.992 | locus YAL026C, strain drs2, stronger effect = lower value 0.949 | locus YAL030W, strain snc1, stronger effect = lower value 1.01 | locus YBL061C, strain skt5, stronger effect = lower value 0.997 | locus YBR009C, strain hhf1, stronger effect = lower value 0.937 | locus YBR021W, strain FUR4, stronger effect = lower value 1 | locus YBR023C, strain chs3, stronger effect = lower value 0.968 | locus YBR171W, strain sec66, stronger effect = lower value 0.959 | locus YBR229C, strain ROT2, stronger effect = lower value 0.967 | locus YBR231C, strain swc5, stronger effect = lower value 0.993 | locus YBR279W, strain paf1, stronger effect = lower value 0.949 | locus YCL011C, strain gbp2, stronger effect = lower value 0.955 | locus YCL016C, strain dcc1, stronger effect = lower value 0.939 | locus YCL029C, strain bik1, stronger effect = lower value 0.958 | locus YCL061C, strain MRC1, stronger effect = lower value 1 | locus YCL069W, strain vba3, stronger effect = lower value 0.955 | locus YCR088W, strain abp1, stronger effect = lower value 0.987 | locus YDL005C, strain med2, stronger effect = lower value 0.993 | locus YDL035C, strain GPR1, stronger effect = lower value 0.92 | locus YDL040C, strain nat1, stronger effect = lower value 1 | locus YDL074C, strain BRE1, stronger effect = lower value 0.832 | locus YDL101C, strain DUN1, stronger effect = lower value 0.933 | locus YDL134C, strain PPH21, stronger effect = lower value 0.951 | locus YDL185W, strain tfp1, stronger effect = lower value 0.958 | locus YDL192W, strain arf1, stronger effect = lower value 0.966 | locus YDR001C, strain nth1, stronger effect = lower value 0.984 | locus YDR069C, strain doa4, stronger effect = lower value 1.02 | locus YDR101C, strain arx1, stronger effect = lower value 0.951 | locus YDR137W, strain rgp1, stronger effect = lower value 1.03 | locus YDR150W, strain NUM1, stronger effect = lower value 0.993 | locus YDR159W, strain sac3, stronger effect = lower value 0.996 | locus YDR162C, strain NBP2, stronger effect = lower value 0.956 | locus YDR297W, strain sur2, stronger effect = lower value 1.01 | locus YDR318W, strain mcm21, stronger effect = lower value 0.94 | locus YDR334W, strain swr1, stronger effect = lower value 1 | locus YDR335W, strain msn5, stronger effect = lower value 1 | locus YDR388W, stronger effect = lower value 0.956 | locus YDR392W, strain spt3, stronger effect = lower value 0.875 | locus YDR502C, strain sam2, stronger effect = lower value 0.957 | locus YEL003W, strain gim4, stronger effect = lower value 0.972 | locus YEL037C, strain rad23, stronger effect = lower value 0.949 | locus YEL061C, strain CIN8 (second series), stronger effect = lower value 0.989 | locus YEL061C, strain CIN8, stronger effect = lower value 0.98 | locus YER015W, strain faa2, stronger effect = lower value 0.981 | locus YER016W, strain bim1, stronger effect = lower value 1 | locus YER110C, stronger effect = lower value 0.969 | locus YER111C, strain swi4, stronger effect = lower value 0.991 | locus YER155C, strain BEM2 (second series), stronger effect = lower value 0.926 | locus YER155C, strain BEM2, stronger effect = lower value 0.982 | locus YER167W, strain BCK2, stronger effect = lower value 0.975 | locus YFR010W, strain ubp6, stronger effect = lower value 0.965 | locus YGL078C, strain dbp3, stronger effect = lower value 0.982 | locus YGL086W, strain mad1, stronger effect = lower value 0.973 | locus YGL167C, strain pmr1, stronger effect = lower value 1.01 | locus YGL173C, strain kem1, stronger effect = lower value 0.997 | locus YGL227W, strain vid30, stronger effect = lower value 0.999 | locus YGL240W, strain doc1, stronger effect = lower value 0.98 | locus YGL248W, strain PDE1, stronger effect = lower value 0.929 | locus YGL253W, strain hxk2, stronger effect = lower value 0.953 | locus YGR078C, strain PAC10, stronger effect = lower value 0.879 | locus YGR135W, strain pre9, stronger effect = lower value 0.905 | locus YGR229C, strain SMI1, stronger effect = lower value 0.867 | locus YGR252W, strain gcn5, stronger effect = lower value 0.917 | locus YHR013C, strain ard1, stronger effect = lower value 0.877 | locus YHR027C, strain rpn1, stronger effect = lower value 1 | locus YHR079C, strain IRE1 (second series), stronger effect = lower value 0.981 | locus YHR079C, strain IRE1, stronger effect = lower value 0.948 | locus YHR094C, strain hxt1, stronger effect = lower value 0.992 | locus YHR129C, strain ARP1, stronger effect = lower value 0.967 | locus YHR142W, strain chs7, stronger effect = lower value 0.944 | locus YHR200W, strain rpn10, stronger effect = lower value 0.941 | locus YIL066C, strain RNR3, stronger effect = lower value 0.918 | locus YIL073C, strain SPO22, stronger effect = lower value 0.888 | locus YIL125W, strain kgd1, stronger effect = lower value 1 | locus YIR030C, strain dcg1, stronger effect = lower value 0.988 | locus YJL092W, strain hpr5, stronger effect = lower value 0.978 | locus YJL095W, strain BCK1 (second series), stronger effect = lower value 0.988 | locus YJL115W, strain asf1, stronger effect = lower value 0.991 | locus YJL129C, strain trk1, stronger effect = lower value 1.02 | locus YJL134W, strain LCB3, stronger effect = lower value 0.977 | locus YJL154C, strain vps35, stronger effect = lower value 0.99 | locus YJL164C, strain tpk1, stronger effect = lower value 0.95 | locus YJL166W, strain qcr8, stronger effect = lower value 0.989 | locus YJL187C, strain SWE1 (second series), stronger effect = lower value 0.91 | locus YJR043C, strain POL32, stronger effect = lower value 0.89 | locus YJR066W, strain TOR1, stronger effect = lower value 0.89 | locus YJR075W, strain HOC1, stronger effect = lower value 0.946
active: locus YDR195W, strain ref2 1.28 [resistant]
0.752 (active) and 0.891 (inactive): locus YJL095W, strain BCK1, stronger effect = lower value
0.908 (active) and 0.94 (inactive): locus YHR030C, strain SLT2, stronger effect = lower value
